From the supplement of paper PMC10849652 come the findings set out here.

The full data set covers some 8,800 targets. This sample favours those with a hit. About 0.5% of all pairs of compound and target were hits. A number with no mark means an inactive call.

UniProt Q13409, sequence (Q13409 whole entry, looked up): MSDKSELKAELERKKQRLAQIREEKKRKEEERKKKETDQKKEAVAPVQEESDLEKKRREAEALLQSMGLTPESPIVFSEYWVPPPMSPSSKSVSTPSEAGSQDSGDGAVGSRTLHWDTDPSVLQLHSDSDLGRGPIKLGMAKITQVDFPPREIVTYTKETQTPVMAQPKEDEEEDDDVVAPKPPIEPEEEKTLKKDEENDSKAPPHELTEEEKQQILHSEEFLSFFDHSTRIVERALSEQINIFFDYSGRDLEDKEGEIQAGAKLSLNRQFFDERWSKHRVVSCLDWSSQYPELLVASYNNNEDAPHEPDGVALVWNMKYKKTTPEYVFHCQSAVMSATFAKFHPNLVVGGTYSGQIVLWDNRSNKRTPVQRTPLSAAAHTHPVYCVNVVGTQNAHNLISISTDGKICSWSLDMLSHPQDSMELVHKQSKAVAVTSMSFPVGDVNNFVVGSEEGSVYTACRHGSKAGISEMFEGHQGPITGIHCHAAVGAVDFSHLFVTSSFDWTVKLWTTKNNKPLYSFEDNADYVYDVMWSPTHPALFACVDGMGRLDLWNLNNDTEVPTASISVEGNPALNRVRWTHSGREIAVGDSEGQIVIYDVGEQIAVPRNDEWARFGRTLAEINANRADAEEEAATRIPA
UniProt P85037, sequence (P85037 whole entry, looked up): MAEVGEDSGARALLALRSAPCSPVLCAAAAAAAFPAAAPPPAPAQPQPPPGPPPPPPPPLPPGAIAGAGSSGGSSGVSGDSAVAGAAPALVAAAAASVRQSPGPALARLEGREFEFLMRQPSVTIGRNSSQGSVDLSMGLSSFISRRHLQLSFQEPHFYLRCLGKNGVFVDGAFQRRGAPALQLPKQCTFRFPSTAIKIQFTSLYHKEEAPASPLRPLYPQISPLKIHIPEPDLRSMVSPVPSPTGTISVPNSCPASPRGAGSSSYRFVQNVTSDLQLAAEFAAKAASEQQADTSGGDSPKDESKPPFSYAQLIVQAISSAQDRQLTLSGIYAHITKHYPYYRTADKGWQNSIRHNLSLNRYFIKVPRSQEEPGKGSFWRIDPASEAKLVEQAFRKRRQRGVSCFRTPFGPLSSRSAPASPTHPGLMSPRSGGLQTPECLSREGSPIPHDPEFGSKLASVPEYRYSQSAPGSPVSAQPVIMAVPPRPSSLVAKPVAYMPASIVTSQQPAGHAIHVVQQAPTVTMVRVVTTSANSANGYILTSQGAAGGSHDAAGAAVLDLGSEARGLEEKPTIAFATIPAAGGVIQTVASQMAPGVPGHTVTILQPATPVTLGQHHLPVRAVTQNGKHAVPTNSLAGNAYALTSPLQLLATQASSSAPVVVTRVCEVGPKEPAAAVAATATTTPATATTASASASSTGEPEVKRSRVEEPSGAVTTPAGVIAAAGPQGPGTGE
UniProt Q8NEZ5, sequence (Q8NEZ5 whole entry, looked up): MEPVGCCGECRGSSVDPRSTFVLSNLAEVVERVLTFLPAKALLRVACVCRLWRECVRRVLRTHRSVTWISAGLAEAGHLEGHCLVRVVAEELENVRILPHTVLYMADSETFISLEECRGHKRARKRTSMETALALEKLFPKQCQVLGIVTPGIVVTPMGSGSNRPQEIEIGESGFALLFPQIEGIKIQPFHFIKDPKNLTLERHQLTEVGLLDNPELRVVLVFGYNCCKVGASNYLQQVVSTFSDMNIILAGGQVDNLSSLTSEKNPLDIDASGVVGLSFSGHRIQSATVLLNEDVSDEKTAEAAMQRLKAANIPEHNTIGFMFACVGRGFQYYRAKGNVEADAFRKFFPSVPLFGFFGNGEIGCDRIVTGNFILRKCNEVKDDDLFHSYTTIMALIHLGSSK
UniProt P0C2W1, sequence (P0C2W1 whole entry, looked up): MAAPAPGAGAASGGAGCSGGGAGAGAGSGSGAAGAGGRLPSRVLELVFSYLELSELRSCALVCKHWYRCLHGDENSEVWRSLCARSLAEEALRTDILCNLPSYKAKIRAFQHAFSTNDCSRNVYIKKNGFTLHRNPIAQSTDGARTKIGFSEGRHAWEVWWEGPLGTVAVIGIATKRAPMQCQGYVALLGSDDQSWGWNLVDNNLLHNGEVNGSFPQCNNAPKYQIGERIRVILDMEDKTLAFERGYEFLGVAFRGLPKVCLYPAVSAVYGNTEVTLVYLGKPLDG
UniProt Q9BQS8, sequence (Q9BQS8 whole entry, looked up): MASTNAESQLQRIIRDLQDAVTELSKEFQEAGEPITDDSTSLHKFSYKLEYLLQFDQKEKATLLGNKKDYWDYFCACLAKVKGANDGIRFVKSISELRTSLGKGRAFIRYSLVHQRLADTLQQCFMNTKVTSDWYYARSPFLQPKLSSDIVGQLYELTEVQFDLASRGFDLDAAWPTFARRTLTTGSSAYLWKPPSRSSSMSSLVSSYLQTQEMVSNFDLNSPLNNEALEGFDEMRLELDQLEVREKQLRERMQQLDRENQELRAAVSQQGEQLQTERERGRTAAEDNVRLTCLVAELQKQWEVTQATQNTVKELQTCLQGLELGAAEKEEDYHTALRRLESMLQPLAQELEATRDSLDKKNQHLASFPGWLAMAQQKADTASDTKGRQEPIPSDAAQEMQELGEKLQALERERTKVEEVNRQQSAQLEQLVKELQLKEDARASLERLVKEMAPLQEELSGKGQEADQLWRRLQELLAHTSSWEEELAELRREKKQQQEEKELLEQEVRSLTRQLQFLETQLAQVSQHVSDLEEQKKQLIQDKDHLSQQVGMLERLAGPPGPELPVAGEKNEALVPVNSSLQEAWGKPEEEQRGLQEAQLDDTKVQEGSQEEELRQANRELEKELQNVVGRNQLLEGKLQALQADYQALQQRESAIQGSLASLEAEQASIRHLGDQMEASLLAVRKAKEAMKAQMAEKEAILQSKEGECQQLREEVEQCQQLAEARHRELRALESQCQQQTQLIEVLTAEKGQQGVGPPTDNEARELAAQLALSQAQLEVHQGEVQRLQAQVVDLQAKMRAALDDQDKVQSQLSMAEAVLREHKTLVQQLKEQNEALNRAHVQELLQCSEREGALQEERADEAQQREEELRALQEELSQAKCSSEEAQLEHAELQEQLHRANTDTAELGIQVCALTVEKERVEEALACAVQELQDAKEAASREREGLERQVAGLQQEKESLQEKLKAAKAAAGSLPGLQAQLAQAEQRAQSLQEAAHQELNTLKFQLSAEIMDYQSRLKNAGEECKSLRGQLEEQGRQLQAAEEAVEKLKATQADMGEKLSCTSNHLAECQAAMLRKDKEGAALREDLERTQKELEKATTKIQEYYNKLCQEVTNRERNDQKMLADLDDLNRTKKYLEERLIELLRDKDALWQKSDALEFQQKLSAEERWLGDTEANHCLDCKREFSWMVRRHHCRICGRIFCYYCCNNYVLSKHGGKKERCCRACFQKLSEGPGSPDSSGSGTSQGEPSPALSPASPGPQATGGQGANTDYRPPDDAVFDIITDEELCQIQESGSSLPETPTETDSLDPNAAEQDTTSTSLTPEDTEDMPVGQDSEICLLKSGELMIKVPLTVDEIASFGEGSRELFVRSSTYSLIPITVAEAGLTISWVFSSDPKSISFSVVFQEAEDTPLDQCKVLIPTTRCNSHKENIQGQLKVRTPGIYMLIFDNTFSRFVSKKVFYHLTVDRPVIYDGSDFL
UniProt Q9BPY3, sequence (Q9BPY3 whole entry, looked up): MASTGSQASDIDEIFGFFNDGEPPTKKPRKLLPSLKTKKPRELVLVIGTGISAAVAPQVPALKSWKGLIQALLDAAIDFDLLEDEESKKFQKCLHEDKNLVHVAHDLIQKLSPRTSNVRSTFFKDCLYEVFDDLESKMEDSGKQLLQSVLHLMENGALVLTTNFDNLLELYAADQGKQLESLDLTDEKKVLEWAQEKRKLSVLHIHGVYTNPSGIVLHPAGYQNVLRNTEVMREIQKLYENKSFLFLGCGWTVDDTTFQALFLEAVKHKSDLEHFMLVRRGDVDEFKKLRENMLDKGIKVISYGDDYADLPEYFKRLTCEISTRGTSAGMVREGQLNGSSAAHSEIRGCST
UniProt O14893, sequence (O14893 whole entry, looked up): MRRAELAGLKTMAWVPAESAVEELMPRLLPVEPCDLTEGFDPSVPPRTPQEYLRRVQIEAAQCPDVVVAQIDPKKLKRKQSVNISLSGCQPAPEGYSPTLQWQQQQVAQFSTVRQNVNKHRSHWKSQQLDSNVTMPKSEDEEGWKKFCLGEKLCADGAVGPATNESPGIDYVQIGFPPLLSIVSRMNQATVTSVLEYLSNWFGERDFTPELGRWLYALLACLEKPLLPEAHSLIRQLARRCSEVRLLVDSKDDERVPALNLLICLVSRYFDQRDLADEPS
UniProt P0DPD7, sequence (P0DPD7 whole entry, looked up): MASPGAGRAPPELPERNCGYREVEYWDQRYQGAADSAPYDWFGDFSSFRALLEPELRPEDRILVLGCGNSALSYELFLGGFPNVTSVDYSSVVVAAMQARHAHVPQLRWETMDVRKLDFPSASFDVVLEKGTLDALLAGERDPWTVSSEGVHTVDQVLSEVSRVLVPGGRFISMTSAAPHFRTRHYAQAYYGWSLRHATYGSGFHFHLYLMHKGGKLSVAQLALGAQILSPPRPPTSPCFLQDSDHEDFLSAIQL
UniProt Q9NPA0, sequence (Q9NPA0 whole entry, looked up): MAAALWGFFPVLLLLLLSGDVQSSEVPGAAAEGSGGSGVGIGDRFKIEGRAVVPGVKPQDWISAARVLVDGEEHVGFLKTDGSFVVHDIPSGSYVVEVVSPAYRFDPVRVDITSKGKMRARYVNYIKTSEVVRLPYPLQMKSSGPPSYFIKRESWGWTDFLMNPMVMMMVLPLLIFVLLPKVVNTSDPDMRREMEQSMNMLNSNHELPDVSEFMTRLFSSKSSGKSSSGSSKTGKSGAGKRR
UniProt Q56P03, sequence (Q56P03 whole entry, looked up): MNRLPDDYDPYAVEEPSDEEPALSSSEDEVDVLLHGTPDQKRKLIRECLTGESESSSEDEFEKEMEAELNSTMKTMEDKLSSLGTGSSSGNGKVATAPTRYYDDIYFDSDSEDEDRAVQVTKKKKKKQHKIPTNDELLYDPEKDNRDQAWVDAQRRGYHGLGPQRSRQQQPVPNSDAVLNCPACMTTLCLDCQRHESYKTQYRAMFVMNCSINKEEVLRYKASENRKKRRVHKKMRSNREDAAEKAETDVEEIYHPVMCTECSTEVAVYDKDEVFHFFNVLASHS

Compound in this experiment: CN1CCc2c(c3ccccc3n2Cc2ccc(C(=O)NO)cc2)C1 [Tubastatin A]
The experiment can be described thus: log2 fold change, soluble protein after heating vs DMSO (PISA); higher = thermal stabilisation; K562 lysate, 10 uM; active = over 0.2 and 3.5 SD of the protein, either way, in both replicates (recomputed). An outline of the steps:
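Thermal stability, expressed as log-two fold change relative to solvent controls, is given from duplicates. Crude K562 extract in PBS pH 7.4 with 1 mM MgCl2, at 1 mg/mL protein, was treated with 10 μM compound for 30 min and heated in aliquots for 3 min across 48°C-58°C. After pooling, adjustment to 0.5% NP-40 at 4°C and centrifugation at 21,000xg for 90 min, supernatant protein was measured by TMTpro 16plex LC-MS/MS with channel sums equalised.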
Regarding GEMIN4 (UniProt P57678), the log2 fold change is -0.196.
On to ERAL1 (UniProt O75616), for which the log2 fold change was -0.151.
The value for EMC7 (UniProt Q9NPA0) was 0.039.
Turning to EED, A0A5F9ZI63, the log2 fold change is -0.026.
The value for FAM118B (UniProt Q9BPY3) was -0.058.
Consider GBF1 (UniProt Q92538), for which the log2 fold change was -0.041.
For FAT2 (UniProt Q9NYQ8), the log2 fold change is -0.083.
Consider FLT4 (UniProt P35916), for which the log2 fold change is -0.001.
For the target ERLIN1 (UniProt O75477), the log2 fold change was -0.058.
Regarding EAPP (UniProt Q56P03), the log2 fold change was -0.025.
Turning to GIGYF2 (UniProt Q6Y7W6), the log2 fold change is -0.164.
In the case of FOXK1 (UniProt P85037), the log2 fold change was -0.116.
For the target EIF2B4 (UniProt Q9UI10), the log2 fold change was 0.006.
In the case of GAPDH (UniProt P04406), the log2 fold change is 0.046.
As for EEF1AKMT4 (UniProt P0DPD7), the log2 fold change is -0.027.
The value for FYCO1 isoform 4 (UniProt Q9BQS8) was 0.
Regarding ETHE1 (UniProt O95571), the log2 fold change is 0.035.
Consider FBXO22 (UniProt Q8NEZ5), for which the log2 fold change was -0.002.
Take EP300 (UniProt Q09472): the log2 fold change is 0.035.
With GEMIN2 (UniProt O14893), the log2 fold change is -0.053.
As to DYNC1I2 isoform 2 (UniProt Q13409), the log2 fold change was 0.002.
The value for DYNC1I2 isoform 5 (UniProt Q13409) was 0.007; that for FBXO45 (UniProt P0C2W1) was -0.162.
